Hits are enriched below; roughly 2.9% of the tested compounds scored in any of these assays.
Bim-Mcl-1: disrupts Bim peptide binding to human Mcl-1; inhibition, % at 10 µM; Bead-based flow cytometry, Bim peptide-Mcl-1 binding; 190,000 tested, 0.1% active; in the data active = inhibition above about 40%
Target sequence (Q07820 whole entry, looked up): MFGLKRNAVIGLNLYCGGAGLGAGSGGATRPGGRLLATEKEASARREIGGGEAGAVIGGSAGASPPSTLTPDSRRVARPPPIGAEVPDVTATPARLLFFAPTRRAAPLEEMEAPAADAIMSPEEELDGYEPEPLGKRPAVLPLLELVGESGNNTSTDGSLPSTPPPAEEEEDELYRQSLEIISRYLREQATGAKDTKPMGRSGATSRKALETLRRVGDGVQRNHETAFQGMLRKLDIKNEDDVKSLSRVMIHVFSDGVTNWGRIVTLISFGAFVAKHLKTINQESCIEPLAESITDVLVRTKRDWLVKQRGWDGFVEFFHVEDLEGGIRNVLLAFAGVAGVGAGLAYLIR
Hck Nef HTS: inhibitors of human Hck kinase activated by Nef | 220,000 tested, 0.68% active | AID 463187 | Recombinant Hck-YEEI plus Nef, Z-Lyte FRET kinase assay | P08631 | inhibition, % at 20 µM;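 active = Hck-Nef kinase inhibition above about 50%, limit read from the data; inactive = inhibition below that limit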
Pf gametocyte: inhibitors of late stage P. falciparum gametocyte viability; P. falciparum stage V gametocytes, ATP luminescence, 24 h; 150,000 tested, 0.065% active; inhibition, % at 10.9 µM;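 active = inhibition above the mean plus 3 SD of compounds within the control limits, set per campaign, cut at about 38% in these data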
Mcl1-Noxa inh: disrupts binding of human Mcl-1 to Noxa peptide; TR-FRET Mcl-1/Noxa peptide binding, 2 h; inhibition, % at 21.7 µM; 220,000 tested, 1.5% active;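 active = compounds that cut the protein-peptide binding signal by more than 50% relative to plate controls in a single-dose test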;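 also: His-tagged Mcl-1 with rhodamine Noxa BH3 peptide and terbium anti-His antibody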
Mcl1-Bid inh: Mcl-1/Bid interaction inhibition. Q07820. TR-FRET Mcl-1/Bid-Dy647 peptide binding, 1536-well. inhibition, % at 21.7 µM. 220,000 tested, 0.97% active. AID 1021;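 active = compounds that cut the binding signal by more than half at the single screening dose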;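 also: His-tagged Mcl-1 with europium anti-His antibody binding Bid BH3 peptide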
14-3-3 Bad inh: disrupts binding of bovine 14-3-3 zeta to phospho-Bad peptide | TR-FRET 14-3-3zeta/Dy647-pBad peptide displacement, 1 h | inhibition, % at 21.7 µM | 220,000 tested, 0.71% active | AID 781;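 active = inhibition above about 70%, limit read from the data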
Target sequence (P63103 whole entry, looked up): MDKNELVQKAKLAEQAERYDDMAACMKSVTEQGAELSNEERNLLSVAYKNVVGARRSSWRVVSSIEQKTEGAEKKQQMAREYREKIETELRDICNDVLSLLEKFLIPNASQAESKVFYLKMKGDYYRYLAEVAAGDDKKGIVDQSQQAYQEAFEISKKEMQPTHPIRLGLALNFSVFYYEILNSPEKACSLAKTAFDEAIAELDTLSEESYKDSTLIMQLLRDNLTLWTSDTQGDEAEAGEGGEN
Numbers stand for hits; . = inactive; / = no result shown; [ ] = remark or other dose.

SMILES | Bim-Mcl-1 | Hck Nef HTS | Pf gametocyte | Mcl1-Noxa inh | Mcl1-Bid inh | 14-3-3 Bad inh
O=c1cc(CO)oc(C(Nc2ccccn2)c2ccccc2Cl)c1O (centres undefined) | . | . | . | . | . | .
CN(C)c1ccc(NC(=O)COC(=O)c2cc(Cl)ccc2[N+](=O)[O-])cc1 | . | . | . | 53.5 | . | .
COc1ccc(O)c(/C=N/n2c(-c3ccco3)csc2=Nc2cccnc2)c1 | . | . | 53 | . | . | .
N#Cc1c(-c2ccccc2)nc(-c2ccccc2)nc1N1CCOCC1 | . | . | / | . | 51 | .
O=C(Nc1nc2ccc([N+](=O)[O-])cc2s1)c1ccco1 | . | . | . | 56 | . | .
O=C(CSc1nnc(-c2ccc(Cl)cc2Cl)n1C1CCCCC1)NC1CCS(=O)(=O)C1 (centres undefined) | . | . | / | . | . | .
CC(=O)c1ccc(NC(=O)c2noc3c2CCC3)cc1 | . | . | . | . | . | .
Cc1ccc2nc(-c3ccc(NS(=O)(=O)c4ccc(F)cc4)cc3)sc2c1 | . | . | . | . | . | .
CN(C)c1ccc(/C=C2/NC(=O)NC2=O)cc1 | . | . | . | . | . | .
S=C(Nc1ccc(Cl)cc1Cl)NC1CCN(Cc2ccccc2)CC1 | . | . | . | . | . | .
CCOC(=O)c1c(-c2ccc(OC)cc2)csc1/N=C/N(C)C | . | . | . | . | . | .
CCC1CCCCN1CCCNC(=O)CC1Oc2ccccc2NC1=O (centres undefined) | . | . | / | . | . | .
CN(C)S(=O)(=O)c1cccc(-c2nn(-c3ccccc3)cc2/C=C2\SC(=S)NC2=O)c1 | . | . | . | 108 | 88 | .
Cc1c(Cl)cccc1NC(=O)C1CCN(S(C)(=O)=O)CC1 | . | . | . | . | . | .
COc1ccc(C2Nc3ccccc3C(=O)N2c2ccc(C)cc2)cc1COc1ccccn1 (centres undefined) | . | . | / | . | . | .
O=C(c1cnc2n(c1=O)CCS2)N1CCN(c2ccccc2F)CC1 | . | . | / | . | . | .
N#Cc1c(-c2cccs2)cc(-c2cccs2)[nH]c1=O | / | 109.1 | . | . | . | .
CCC(=O)NC(=S)Nc1ccc(NC(=O)c2cc3ccccc3o2)c(OC)c1 | . | . | . | . | 63 | .
COC(=O)c1ccc(Sc2ccccc2NS(=O)(=O)c2ccc(C)cc2)nc1 | . | . | / | . | . | .
O=[N+]([O-])c1ccccc1/C=C/C=N/n1c(-c2ccccc2)n[nH]c1=S | . | . | . | 73.4 | . | .
O=c1c2c(nc3nc(NCc4cccc(Cl)c4)[nH]n13)CCC2 | . | . | . | . | . | 72
CCOc1cc(S(=O)(=O)Nc2ccc(Cl)cn2)ccc1F | . | . | . | . | . | .
CCOc1cc(S(=O)(=O)Nc2ccccn2)ccc1F | 50 | . | . | . | . | .
CCCCC[C@H](O)/C=C/[C@@H]1[C@@H](C/C=C\CCCC(=O)OC)[C@@H](O)C[C@H]1O | . | . | / | . | 98 | 91
CCc1nc(Nc2ccncc2)c2oc3ccccc3c2n1 | . | . | / | / | / | /
SMILES | Bim-Mcl-1 | Hck Nef HTS | Pf gametocyte | Mcl1-Noxa inh | Mcl1-Bid inh | 14-3-3 Bad inh
O=C(CN1CCCc2ccccc21)N1CCc2ccccc21 | / | . | . | . | . | .
Oc1ccc(/C=N/N=C(c2ccccc2)c2ccccc2)c(O)c1O | . | . | . | 101.2 | . | .
NC1CCCCC1N=Cc1c(O)n(CCc2ccc(F)cc2)c(=O)[nH]c1=O (centres undefined) | . | . | / | / | / | /
COc1ccc(-c2nn3c(-c4ccccc4)nnc3s2)cc1 | . | . | . | . | . | .
O=S(=O)(c1ccccc1)C1Cc2ccccc2C1Cl (centres undefined) | / | / | . | / | / | /
CCOc1ccccc1NC(=O)C(CC(C)C)NC(=O)C1CCC(C)CC1 (centres undefined) | . | . | . | . | . | .
COC(=O)c1cccc(OCC(O)Cn2ccnc2)c1 (centres undefined) | . | . | . | . | 90.8 | .
COc1ccc(C(=O)N(Cc2ccccc2)Cc2cc3cc4c(cc3[nH]c2=O)OCCO4)cc1 | . | . | . | . | 95 | .
COC(=O)c1ccc2nc(Nc3nc4ccc(F)cc4s3)sc2c1 | . | . | / | 95.2 | 81.2 | 76.8
CN1CCC(=O)N([C@H](CO)c2ccccc2)CC1 | / | / | . | / | / | /
O=c1c(CN2CCN(Cc3ccccc3)CC2)coc2ccc(Cl)cc12 | . | . | / | . | 93.0 | 72.5
CC(NC(=O)CN1CCN(c2cccc(Cl)c2)CC1)c1ccccc1 (centres undefined) | / | / | . | / | / | /
COc1cc2c(cc1OC)CN(CC(=O)Nc1ccc(S(=O)(=O)N(C)C)cc1)CC2 | . | . | . | . | . | .
O=C(C[n+]1cc(-c2ccccc2)n2c1CCC2)N1c2ccccc2Sc2ccccc21 | . | . | . | . | 89.7 | .
CN(CC(=O)Nn1cnnc1)S(=O)(=O)c1ccccc1 | . | . | / | . | . | 73
O=C(O)Cc1sc(Nc2ccccc2)nc1-c1cccs1 | / | . | . | . | . | .
Cn1cnc([N+](=O)[O-])c1C(=O)Nc1cccc([N+](=O)[O-])c1 | . | . | . | . | . | .
COc1cccc2c1nc(C)c1cc(C)oc12 | . | . | / | . | 98.9 | .
COc1ccc(CN2CCN(C(=O)CC(C)C)CC2)cc1 | / | / | . | / | / | /
c1ccc(-c2cnnc(SCc3cn4cccnc4n3)n2)cc1 | . | . | / | . | . | 78
Cc1ccc2nc(Cl)c(/C=N/NC(=O)CN3CCOCC3)cc2c1 | / | / | . | / | / | /
CC1CCN(C(=O)CSc2nnc(Cc3ccccc3)o2)CC1 | . | . | / | . | . | .
COc1cccc(NC(=O)CSc2nnc(C)s2)c1 | . | . | . | . | . | .
O=c1cc(CO)oc(C(Nc2ccccn2)c2ccsc2)c1O (centres undefined) | . | . | / | . | . | .
O=C(O)CSc1cc(NS(=O)(=O)c2cccc([N+](=O)[O-])c2)c2ccccc2c1O | / | . | . | 76 | . | 86
SMILES | Bim-Mcl-1 | Hck Nef HTS | Pf gametocyte | Mcl1-Noxa inh | Mcl1-Bid inh | 14-3-3 Bad inh
COCCCN=Cc1c(-c2ccccc2)[nH]n(-c2nc3ccccc3s2)c1=O | / | . | . | . | . | .
Cc1cccc(-n2[nH]c3c4c(ccc3c2=O)C(=O)c2ccccc2C4=O)c1 | . | . | / | 55 | . | .
O=C(O)C1CCCCC1C(=O)N1CCCC1 (centres undefined) | . | . | . | . | . | .
Cc1ccccc1NC(=O)CSc1ccsc1[N+](=O)[O-] | . | . | . | 71 | . | .
Cc1nn(CCC(N)=S)c2nc(-c3cccs3)cc(C(F)(F)F)c12 | . | . | . | . | . | .
COc1ccc(N=C2NC(=O)/C(=C/c3ccc(O)c(OC)c3)S2)cc1 | . | . | . | . | . | .
COCCNC(=O)[C@H](CSCc1ccccc1)N1Cc2ccccc2C1=O | / | . | . | . | . | .
COC(=O)C1=C(C)C(c2ccc(OC)cc2OC)NC(=O)N1 (centres undefined) | . | . | / | . | 64.5 | .
